The supplement of paper PMC13380429

Tested on: Vero E6 infected with SARS-CoV-2
Assay: inhibition of SARS-CoV-2 cytopathic effect; higher = more antiviral protection, active = above 15
Details: 48 h

Measured: inhibition of SARS-CoV-2 cytopathic effect

O=C(/C=C/c1ccccc1)NC(NC(=S)Nc1cccc2cccnc12)C(Cl)(Cl)Cl (stereo not given) [salubrinal]
inactive: 1 nM 3.2% | 8.33 nM 0.1% | 100 nM 1.16% | 833.33 nM -0.28% | 10000 nM 1.23%

Cc1ccccc1-n1c(CF)nc2ccc(N)cc2c1=O [afloqualone]
inactive: 1 nM -0.9% | 8.33 nM 0.95% | 100 nM -0.71% | 833.33 nM -0.49% | 10000 nM 1.46%

Cc1oc(=O)oc1CN1CCN(c2cc3c(cc2F)c(=O)c(C(=O)O)c2n3C(C)S2)CC1 (stereo not given) [prulifloxacin]
inactive: 1 nM 0.31% | 8.33 nM -0.69% | 100 nM -3.24% | 833.33 nM -1.97% | 10000 nM -3.69%

O=C1Cc2cc(CCN3CCN(c4nsc5ccccc45)CC3)c(Cl)cc2N1 [ziprasidone]
inactive: 1 nM -0.08% | 8.33 nM -2.01% | 100 nM -0.35% | 833.33 nM 0.78% | 10000 nM -2.66%

CCCCC1(COC(=O)CCC(=O)O)C(=O)N(c2ccccc2)N(c2ccccc2)C1=O [suxibuzone]
inactive: 1 nM -0.21% | 8.33 nM -4.18% | 100 nM -2.21% | 833.33 nM -3.64% | 10000 nM 0.42%

CN1C(=O)OC(C)(C)C1=O [trimethadione]
inactive: 1 nM -3.89% | 8.33 nM -1.8% | 100 nM -2.46% | 833.33 nM -3.14% | 10000 nM -1.97%

O=Nc1c(-c2c(O)[nH]c3ccccc23)[nH]c2ccccc12 [indirubin-3-monoxime]
inactive: 1 nM 0.43% | 8.33 nM 0.8% | 100 nM 1.06% | 833.33 nM 5.66% | 10000 nM 3.83%

CCCCCCCCCCCCc1ccc(S(=O)(=O)Nc2nncs2)cc1
inactive: 1 nM -0.85% | 8.33 nM 0.48% | 100 nM -0.22% | 833.33 nM -2.3% | 10000 nM -0.65%

COc1cc2c(cc1OC)-c1cc3nc4ccccc4nc3n1C(C)(C)C2
inactive: 1 nM 2.63% | 8.33 nM 1.86% | 100 nM 1.86% | 833.33 nM -2.74% | 10000 nM -7.6%

CS(=O)(=O)Nc1ccc2oc3c(OC(F)F)ccc(C(=O)Nc4c(Cl)cncc4Cl)c3c2c1 [oglemilast]
inactive: 1 nM -1% | 8.33 nM 0.83% | 100 nM 1.63% | 833.33 nM 0.94% | 10000 nM 1.89%

CC[C@@]1(O)C(=O)OCc2c1cc1n(c2=O)Cc2cc3c(CN(C)C)c(O)ccc3nc2-1 [topotecan]
inactive: 1 nM 0.54% | 8.33 nM 1.66% | 100 nM -1.53% | 833.33 nM -6.88% | 10000 nM -15.3%

COc1ccccc1NC(=O)OCC1CCN(C(=O)OC(C)(C)C)CC1
inactive: 1 nM 0.55% | 8.33 nM -0.78% | 100 nM 1.48% | 833.33 nM -0.14% | 10000 nM 0.81%

O=S1(=O)c2cccc3cccc(c23)N1CCCN1CCN(c2ccc(F)cc2)CC1 [fananserin]
inactive: 1 nM -2.57% | 8.33 nM -1.46% | 100 nM -1.21% | 833.33 nM -2.34% | 10000 nM -0.89%

C=C1CCN([C@H](C)[C@](O)(Cn2cncn2)c2ccc(F)cc2F)CC1 [efinaconazole]
inactive: 1 nM -0.21% | 8.33 nM 1.69% | 100 nM 0.85% | 833.33 nM 0.56% | 10000 nM 2.84%

Cc1nc2c(OCc3ccccc3)cccn2c1CC#N
inactive: 1 nM -1.06% | 8.33 nM 0.99% | 100 nM 2.87% | 833.33 nM 0.07% | 10000 nM 1.07%

Nc1ccn(C[C@@H](CO)OCP(=O)(O)O)c(=O)n1 [cidofovir]
inactive: 1 nM -0.38% | 8.33 nM 0.11% | 100 nM -1.45% | 833.33 nM -1.91% | 10000 nM -2.8%

CN(C)CCC=C1c2ccccc2CCc2ccccc21 [amitriptyline]
inactive: 1 nM -2.51% | 8.33 nM -0.51% | 100 nM 5.58% | 833.33 nM 1.84% | 10000 nM -2.45%

Clc1cccc(Nc2nnc(-c3ccccc3)c3ccccc23)c1
inactive: 1 nM 1.65% | 8.33 nM 2.3% | 100 nM 2.13% | 833.33 nM 1.98% | 10000 nM 2.92%

CC(C)(C)c1cc(NC(=O)Nc2ccc(-c3cn4c(n3)sc3cc(OCCN5CCOCC5)ccc34)cc2)no1 [quizartinib]
inactive: 1 nM -1.91% | 8.33 nM -0.28% | 100 nM 0.83% | 833.33 nM -4.72% | 10000 nM -4.89%

Oc1cc2c(cc1O)C(c1ccccc1)CNCC2 (stereo not given)
inactive: 1 nM 3.06% | 8.33 nM 1.73% | 100 nM 1.53% | 833.33 nM 1.32% | 10000 nM 0.48%

COc1ccc(C(CN(C)C)C2(O)CCCCC2)cc1 (stereo not given) [venlafaxine]
inactive: 1 nM 0.56% | 8.33 nM 0.96% | 100 nM 1.86% | 833.33 nM -0.35% | 10000 nM -0.29%

Nc1ccc(-c2ccc3ncc4ccc(=O)n(-c5cccc(C(F)(F)F)c5)c4c3c2)cn1 [torin-2]
inactive: 1 nM 0.99% | 8.33 nM -0.26% | 100 nM -2.28% | 833.33 nM -4.78% | 10000 nM -8.11%

Oc1ccc(OC2CCCCO2)cc1 (stereo not given) [deoxyarbutin]
inactive: 1 nM -1.9% | 8.33 nM -1.93% | 100 nM -0.6% | 833.33 nM 0.9% | 10000 nM -0.71%

S=C(NCCc1ccccn1)Nc1ccc(Br)cn1 [trovirdine]
inactive: 1 nM 2% | 8.33 nM 2.79% | 100 nM 2.61% | 833.33 nM 1.44% | 10000 nM 0.69%

CC(C)c1cc(C(C)C)c(CC(=O)NS(=O)(=O)Oc2c(C(C)C)cccc2C(C)C)c(C(C)C)c1 [avasimibe]
inactive: 1 nM -2.41% | 8.33 nM 1.3% | 100 nM -0.91% | 833.33 nM -2.68% | 10000 nM -1.52%

C=C[C@]1(C)C[C@@H](OC(=O)CSC(C)(C)CNC(=O)[C@H](N)C(C)C)[C@]2(C)[C@H](C)CC[C@]3(CCC(=O)[C@H]32)[C@@H](C)[C@@H]1O [valnemulin]
inactive: 1 nM -0.47% | 8.33 nM -0.46% | 100 nM -2.63% | 833.33 nM -4.5% | 10000 nM -4.72%

CCCCCCCC/C=C\CCCCCCCC(=O)NCCO [oleoylethanolamide]
inactive: 1 nM 1.05% | 8.33 nM -0.89% | 100 nM -0.87% | 833.33 nM 0.17% | 10000 nM -4.33%

C[C@@]12C[C@@]3(O)O[C@@H](O1)[C@]1(COC(=O)c4ccccc4)[C@H]3C[C@@]12O[C@@H]1O[C@H](CO)[C@@H](O)[C@H](O)[C@H]1O [paeoniflorin]
inactive: 1 nM -0.01% | 8.33 nM 0.45% | 100 nM 0.1% | 833.33 nM 0.8% | 10000 nM 0.46%

CC(ONC(=O)c1cc(C(F)(F)F)cc(C(F)(F)F)c1)C(=O)Nc1ccc(Cl)cc1 (stereo not given)
inactive: 1 nM 1.52% | 8.33 nM -0.64% | 100 nM 0.05% | 833.33 nM -2.31% | 10000 nM 5.49%

Nc1nc2c(ncn2COCCO)c(=O)[nH]1 [acyclovir]
inactive: 1 nM 12.6% | 8.33 nM 6.63% | 100 nM 6.1% | 833.33 nM 7.16% | 10000 nM 2.2%

CCC[S+]([O-])c1ccc2[nH]c(NC(=O)OC)nc2c1 (stereo not given) [albendazole-oxide]
inactive: 1 nM 3.02% | 8.33 nM 2.02% | 100 nM 0.87% | 833.33 nM 1.7% | 10000 nM 0.07%

N=C(N)NCCN1CCCCCCC1 [guanethidine]
inactive: 1 nM 1.98% | 8.33 nM 0.59% | 100 nM 4.01% | 833.33 nM 2.31% | 10000 nM 0.3%

CN(Cc1ccccc1)C(=O)[C@H](Cc1ccc2ccccc2c1)NC(=O)[C@@H]1C[C@@H](O)CN1C(=O)c1cn(C)c2ccccc12
inactive: 1 nM 1.18% | 8.33 nM 4.31% | 100 nM 3.48% | 833.33 nM 1.69% | 10000 nM 1.87%

O[C@@](Cc1nc(CC2(C(F)(F)F)CC2)c[nH]1)(c1ccc(-n2cccn2)cc1)C(F)(F)F
inactive: 1 nM 0.23% | 8.33 nM -0.02% | 100 nM 0.57% | 833.33 nM -0.43% | 10000 nM -2.55%

COc1ccc(C(=O)NCc2ccc(OCCN(C)C)cc2)cc1OC [itopride]
inactive: 1 nM 0.25% | 8.33 nM -0.19% | 100 nM 1.77% | 833.33 nM -0.42% | 10000 nM 0.72%

NC(=O)C1=CN([C@@H]2O[C@H](COP(=O)(O)OP(=O)(O)OC[C@H]3O[C@@H](n4cnc5c(N)ncnc54)[C@H](OP(=O)(O)O)[C@@H]3O)[C@@H](O)[C@H]2O)C=CC1
inactive: 1 nM 0.75% | 8.33 nM 3.17% | 100 nM 2.16% | 833.33 nM 0.8% | 10000 nM -1.27%

CCCCCOc1ccc(-c2ccc(-c3ccc(C(=O)N[C@H]4C[C@@H](O)[C@@H](O)NC(=O)[C@@H]5[C@@H](O)[C@@H](C)CN5C(=O)[C@H]([C@@H](C)O)NC(=O)[C@H]([C@H](O)[C@@H](O)c5ccc(O)cc5)NC(=O)[C@@H]5C[C@@H](O)CN5C(=O)[C@H]([C@@H](C)O)NC4=O)cc3)cc2)cc1 [anidulafungin]
inactive: 1 nM -3.73% | 8.33 nM 0.49% | 100 nM 1.56% | 833.33 nM 0.77% | 10000 nM -2.12%

N#CCCCSC(=N)N [kevetrin]
inactive: 1 nM -0.54% | 8.33 nM -2.73% | 100 nM -3.7% | 833.33 nM -3.14% | 10000 nM -0.14%
